Source: PubChem BioAssay (Tox21)
Results filed as inconclusive are left out. Active and inactive are the calls of the source. Calls come from the whole dose curve; as a rule, active = well fitted curve in the direction sought with a large enough effect in the repeat runs; inconclusive = weak or mixed curves; inactive = no such curve, though single readings can be large; an effect the other way counts as inactive or inconclusive.

Assays:
[1] = A CellTox Green Cytotoxicity Assay to monitor cytotoxicity in HepG2 cells - 16 hour (AID 1224876); note: nearly all actives have a fitted effect of over 45% in size; note: potency is the fitted concentration of half-maximal effect
Procedure, shortened: (§1)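 HepG2, 600 cells/well premixed w/ CellTox Green; 5 h settle, 37 C/5% CO2; pintool cpd add (DMSO); 37 C, 40 h; fluorescence read at 0, 8, 16, 24, 32, 40 h.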

[2] = qHTS RealTime-Glo MT Cell Viability Assay in HepG2 cells - 32 hour (AID 1224877); note: nearly all actives have a fitted effect of over 55% in size
Procedure, shortened: (§2)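 qHTS, HepG2, 600 cells/well, RealTime-Glo (NanoLuc + prosubstrate) added with cells; 5 h preincubation; DMSO compound addition; 37 C; luminescence at 0/8/16/24/32/40 h.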

[3] = A CellTox Green Cytotoxicity Assay to monitor cytotoxicity in HepG2 cells - 24 hour (AID 1224878); note: nearly all actives have a fitted effect of over 45% in size; note: potency is the fitted concentration of half-maximal effect
Procedure, shortened: as §1

[4] = A CellTox Green Cytotoxicity Assay to monitor cytotoxicity in HepG2 cells - 40 hour (AID 1224879); note: nearly all actives have a fitted effect of over 40% in size
Procedure, shortened: as §1

[5] = A CellTox Green Cytotoxicity Assay to monitor cytotoxicity in HEK293 cells - 32 hour (AID 1224881); note: nearly all actives have a fitted effect of over 40% in size
Procedure, shortened: (§3)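 Read-out: fluorescence of a cell-impermeant cyanine dye staining DNA of dead cells, proportional to cytotoxicity. HEK293, 600 cells/well with reagent, compound (23 nL DMSO) added after 5 h; reads at 0, 8, 16, 24, 32, 40 h.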

[6] = A CellTox Green Cytotoxicity Assay to monitor cytotoxicity in HepG2 cells - 32 hour (AID 1224883); note: nearly all actives have a fitted effect of over 50% in size
Procedure, shortened: as §1

[7] = A CellTox Green Cytotoxicity Assay to monitor cytotoxicity in HEK293 cells - 8 hour (AID 1224884); note: nearly all actives have a fitted effect of over 35% in size; note: potency is the fitted concentration of half-maximal effect
Procedure, shortened: as §3

[8] = qHTS RealTime-Glo MT Cell Viability Assay in HepG2 cells - 16 hour (AID 1224885); note: nearly all actives have a fitted effect of over 50% in size
Procedure, shortened: as §2

[9] = qHTS RealTime-Glo MT Cell Viability Assay in HEK293 cells - 0 hour (AID 1224880); note: top concentration of the series differs between compounds; nearly all actives have a fitted effect of over 45% in size
Procedure, shortened: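 Luminescence readout at each listed time point; HEK293, 600 cells/well, RealTime-Glo MT reagent added with cells; compounds pinned (23 nL in DMSO) after 5 h at 37 C; continuous culture at 37 C.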

[10] = A CellTox Green Cytotoxicity Assay to monitor cytotoxicity in HepG2 cells - 0 hour (AID 1224882); note: nearly all actives have a fitted effect of over 35% in size; note: potency is the fitted concentration of half-maximal effect
Procedure, shortened: as §1
% is set by controls: 0 for no effect and ±100 for the full control effect.

Cc1cccc(C(=O)O)c1[N+](=O)[O-]
inactive: Potency [1] | outcome [2] | Potency [3] | Potency [4] | Potency [5] | Potency [6] | Potency [7] | outcome [8]

O=C(Nc1cccc(C2=NCCN2)c1)Nc1cccc(C2=NCCN2)c1
inactive: activity change, negative = cytotoxic [2] 2.71% [at 15.8 µM] | cytotoxicity [3] -8.34% [at 15.8 µM] | cytotoxicity increase [4] -7.03% [at 15.8 µM] | activity change, negative = cytotoxicity [9] -5.15% [at 15.8 µM] | cytotoxicity increase [5] -2.02% [at 15.8 µM] | cytotoxicity [10] -0.131% [at 15.8 µM] | cytotoxicity increase [6] -8.68% [at 15.8 µM] | cytotoxicity increase [7] -6.06% [at 15.8 µM]

C1=C\CC/C=C\CC/1
active: Potency [7] 4.07 µM
inactive: outcome [2] | Potency [3] | Potency [4] | outcome [9] | Potency [5] | Potency [10] | Potency [6] | outcome [8]

Cc1nc2ccccc2c(=O)o1
inactive: Potency [1] | outcome [2] | Potency [3] | Potency [4] | Potency [10] | Potency [6] | outcome [8]

COc1cc(C=O)ccc1OC(=O)C(C)C
inactive: outcome [2] | Potency [3] | Potency [4] | outcome [9] | Potency [5] | Potency [10] | Potency [6] | Potency [7] | outcome [8]

CCCCCCCCCCCCC
inactive: Potency [1] | outcome [2] | Potency [3] | Potency [4] | Potency [5] | Potency [10] | Potency [6] | Potency [7] | outcome [8]

C[C@@H]1C[C@H]2[C@@H]3C[C@H](F)C4=CC(=O)C=C[C@]4(C)[C@@]3(F)[C@@H](O)C[C@]2(C)[C@@]1(O)C(=O)CO
inactive: Potency [1] | outcome [2] | Potency [4] | Potency [5] | Potency [7]

C=C[C@@H](C)CCC=C(C)C
inactive: Potency [1] | outcome [2] | Potency [3] | Potency [4] | Potency [5] | Potency [6] | Potency [7]

O=C(CN1CCN(Cc2ccc3c(c2)OCO3)CC1)N1c2ccccc2Sc2ccccc21
inactive: Potency [1] | outcome [2] | Potency [3] | outcome [9] | Potency [5] | Potency [10] | Potency [7] | outcome [8]

Cc1cc(C)cc([N+](=O)[O-])c1
inactive: Potency [1] | outcome [2] | outcome [9] | Potency [5] | Potency [10] | Potency [7] | outcome [8]
active: Potency [3] 55.6 µM

CCCCCC1Nc2cc(C(F)(F)F)c(S(N)(=O)=O)cc2S(=O)(=O)N1 (stereo not drawn)
inactive: Potency [1] | outcome [2] | Potency [3] | Potency [4] | Potency [5] | Potency [10] | Potency [6] | Potency [7] | outcome [8]

CCCCC(CC)CNC(=O)CC(C)OC(=O)CCC(=O)O (stereo not drawn)
active: Potency [1] 23.9 µM | Potency [3] 26.8 µM | Potency [10] 26.8 µM
inactive: outcome [2] | outcome [9] | Potency [5] | Potency [7] | outcome [8]

CCCCOC(=O)[C@@H](C)Oc1ccc(Oc2ccc(C(F)(F)F)cn2)cc1
inactive: outcome [2] | Potency [3] | Potency [4] | outcome [9] | Potency [5] | Potency [10] | Potency [6] | Potency [7] | outcome [8]

O=C(c1ccc2c(c1)C(=O)OC2=O)c1ccc2c(c1)C(=O)OC2=O
inactive: Potency [1] | outcome [2] | Potency [3] | Potency [4] | Potency [5] | Potency [10] | Potency [6] | Potency [7] | outcome [8]

NS(=O)(=O)c1cc2c(cc1Cl)NC(C(Cl)Cl)NS2(=O)=O (stereo not drawn)
inactive: outcome [2] | Potency [3] | Potency [4] | outcome [9] | Potency [5] | Potency [10] | Potency [6] | Potency [7] | outcome [8]

CC(=O)OCCCc1ccccc1
inactive: Potency [1] | outcome [2] | Potency [3] | Potency [4] | Potency [5] | Potency [6] | Potency [7]

C1=CCC(c2ccccc2)CC1 (stereo not drawn)
inactive: Potency [1] | outcome [2] | Potency [3] | Potency [4] | Potency [5] | Potency [6] | outcome [8]

COCC(=O)Nc1c(I)c(C(=O)NCC(O)CO)c(I)c(C(=O)N(C)CC(O)CO)c1I (stereo not drawn)
inactive: Potency [1] | outcome [2] | Potency [3] | Potency [4] | Potency [5] | Potency [7] | outcome [8]

NS(=O)(=O)c1ccccc1OC(F)(F)F
inactive: Potency [1] | outcome [2] | Potency [3] | Potency [4] | Potency [5] | Potency [10] | Potency [7] | outcome [8]

O=C(O)Cc1cccc(-c2cc(CCCCCCc3ccc(O[C@H]4O[C@H](CO)[C@@H](O)[C@H](O)[C@@H]4O)c(-c4cccc(CC(=O)O)c4)c3)ccc2O[C@H]2O[C@H](CO)[C@@H](O)[C@H](O)[C@@H]2O)c1
inactive: cytotoxicity increase [1] 15.1% [at 0.29 µM] | activity change, negative = cytotoxic [2] -9.69% [at 0.29 µM] | cytotoxicity [3] 15.2% [at 0.29 µM] | cytotoxicity increase [4] 20% [at 0.29 µM] | cytotoxicity increase [5] -14.2% [at 0.29 µM] | cytotoxicity increase [7] -1.66% [at 0.29 µM]

CN[C@@H]1[C@H](O)[C@H](NC)[C@H]2O[C@@]3(O)C(=O)C[C@@H](C)O[C@H]3O[C@@H]2[C@H]1O
inactive: Potency [1] | outcome [2] | Potency [3] | Potency [4] | Potency [5] | Potency [6] | Potency [7]

F[Si-2](F)(F)(F)(F)F
inactive: Potency [1] | outcome [2] | Potency [3] | Potency [4] | Potency [5] | Potency [10] | Potency [6] | Potency [7] | outcome [8]

Cc1c(C(C)C)c(=O)n(-c2ccccc2)n1C
inactive: outcome [2] | Potency [3] | Potency [4] | Potency [5] | Potency [10] | Potency [6] | Potency [7] | outcome [8]

O=S(=O)(O)CCO
inactive: outcome [2] | Potency [3] | Potency [4] | Potency [5] | Potency [10] | Potency [6] | Potency [7]

CCCCC(C)C(=O)O (stereo not drawn)
inactive: outcome [9] | Potency [5] | Potency [7]

CCC(O)C(C)(C)C (stereo not drawn)
inactive: outcome [2] | Potency [3] | Potency [4] | outcome [9] | Potency [10] | Potency [7] | outcome [8]
